High-throughput results: PubChem, National Center for Advancing Translational Sciences (NCATS)
Only a selection was taken, and hits are over-represented in it overall.
LmPK inhibitor: qHTS Assay for Inhibitors of Leishmania Mexicana Pyruvate Kinase (LmPK) | 290,000 compounds, 0.37% hits | Potency, µM (top dose mostly 57.5 µM), for inactives: top-dose activity change, negative = inhibition, hits mostly inhibitors | purified LmPK, Kinase-Glo ATP luminescence, 1 h | Q27686 | AID 1721, 2009; also: potency is read from the fitted curve at half-maximal effect; % is scaled to controls: 0 for no effect and ±100 for the full control effect
Target sequence (Q27686 whole entry, looked up): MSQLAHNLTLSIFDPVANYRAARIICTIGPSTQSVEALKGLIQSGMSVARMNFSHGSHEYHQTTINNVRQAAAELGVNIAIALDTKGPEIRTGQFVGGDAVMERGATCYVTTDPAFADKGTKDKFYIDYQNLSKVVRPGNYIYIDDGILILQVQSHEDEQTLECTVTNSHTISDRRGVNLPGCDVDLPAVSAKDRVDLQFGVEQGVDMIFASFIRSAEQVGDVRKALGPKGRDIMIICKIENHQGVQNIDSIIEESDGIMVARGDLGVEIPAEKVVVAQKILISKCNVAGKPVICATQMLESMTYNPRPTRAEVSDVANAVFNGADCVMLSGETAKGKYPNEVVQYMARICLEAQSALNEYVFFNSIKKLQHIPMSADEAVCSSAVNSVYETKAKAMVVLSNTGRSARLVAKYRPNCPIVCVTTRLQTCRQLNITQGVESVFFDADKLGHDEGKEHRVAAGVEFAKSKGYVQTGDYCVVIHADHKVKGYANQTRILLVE
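Kinase-Glo luminescence read after 1 h RT reaction of 0.1 nM LmPK with 0.5 mM PEP and 0.1 mM ADP. Activity scaled between uninhibited and enzyme-free controls.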
RE007 growth inh: qHTS Assay for Inhibitors of the HIV-1 protein Vpr; Potency, µM (top dose mostly 92.2 µM), without a hit: at the highest dose activity change, negative = less growth, actives largely listed as inhibitors; 360,000 compounds, 0.21% hits; S. pombe RE007 Vpr strain, BacTiter-Glo ATP luminescence, 24 h; active = well fitted falling curve with a large enough effect; inconclusive = small, poorly fitted or top-dose-only effect; inactive = no such curve, though single readings can be large or run the other way; also: potency is read from the fitted curve at half-maximal effect; % is scaled to controls: 0 for no effect and ±100 for the full control effect; nearly all actives have a fitted effect of over 50% in size
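Fission yeast RE007 carrying one integrated HIV-1 vpr copy, seeded at OD 0.01 in PMG+AL medium with 23 nL pinned compound. Grown 24 h at 30 degrees; viability read by BacTiter-Glo luminescence after 5 min.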
CHX counter: Cycloheximide Counterscreen for Small Molecule Inhibitors of Shiga Toxin | AID 2314, 2010 | 300,000 compounds, 12% hits | max response, % | cell reporter, cycloheximide protein synthesis inhibition counterscreen; in the data active = max response mostly above about 13%, no sharp cut-off; inactive = mostly below about 14%; also: read at 38.3 µM for the half of the compounds with a filed dose; 0% is about no effect
TbPYK inhibitor: qHTS of Trypanosoma Brucei Inhibitors | Potency, µM (top dose mostly 76.8 µM), inactives show top-dose activity, negative = inhibition, usual class: inhibitors | 410,000 compounds, 0.12% hits | TbPYK enzyme, Kinase-Glo Plus ATP luminescence, 45 min; also: potency is read from the fitted curve at half-maximal effect; % is scaled to controls: 0 for no effect and ±100 for the full control effect; nearly all actives have a fitted effect of over 50% in size
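ADP (130 uM final) triggers the TbPYK reaction after compound addition; incubation is 45 min at room temperature. Kinase-Glo Plus is then added and luminescence imaged. Normalized data are fitted to concentration-effect curves.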
Giardia FBPA inh: qHTS Assay for Inhibitors of Fructose-1,6-bisphosphate Aldolase from Giardia Lamblia; AID 2451, 2010; 290,000 compounds, 0.71% hits; Potency, µM (highest dose often 59.6 µM), for the others: at the top dose activity, negative = inhibition, hits mostly inhibitors; purified Giardia FBPA; A8B2U2; also: potency is read from the fitted curve at half-maximal effect; % is scaled to controls: 0 for no effect and ±100 for the full control effect; nearly all actives have a fitted effect of over 55% in size
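Giardia FBPA (40 nM reagent) was preincubated 10 min at RT with compound (up to 57.5 uM final), then substrate plus GAPDH/TPI/NAD/arsenate coupling system with diaphorase/resazurin was added; resorufin fluorescence (525/598 nm) was read after 20 min.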
Shiga inhibitor: A qHTS for Small Molecule Inhibitors of Shiga Toxin; Vero cells, Shiga toxin protein synthesis inhibition reporter; inhibition, % at 38.7 µM; 290,000 compounds, 9.2% hits; in the data active = inhibition mostly above about 28%, no sharp cut-off; inactive = mostly below about 43%; also: 0% is about no effect
The depositor's hits bear a star; ? = inconclusive; / = not tested or not shown; + = active, no number; [ ] = dose if it differs, or a comment. Unless noted, calls follow the shape of the dose curve; as a rule, active = well fitted curve in the direction sought with a large enough effect; inconclusive = small, poorly fitted or top-dose-only effect, or another doubt; inactive = no such curve, though single readings can be large; an effect the other way counts as inactive or inconclusive.

SMILES | LmPK inhibitor | RE007 growth inh | CHX counter | TbPYK inhibitor | Giardia FBPA inh | Shiga inhibitor
CCn1cc(CNC(=O)c2ccc3nc(Cc4ccccc4F)oc3c2)cn1 | 3% | 3% | 32* | 5% | 10% | 38
CCN(CC)c1ccc(CNc2nc3ccccc3n2C)cc1 | -2% | -13% | 8 | 35% | 2% | 44*
CC(C)C[C@@H](CC(=O)N[C@@H](CCC(=O)O)CC(=O)O)NC(=O)[C@@H]1CNCC[C@H]1NC(=O)C[C@H](CCCN)NC(=O)C[C@H](Cc1c[nH]c2ccccc12)NC(=O)[C@@H]1CNCC[C@H]1N | / | / | / | / | -20% | /
Cn1c(=O)c(-c2ccc(F)c(F)c2)nc2cncnc21 | / | / | / | / | 1% | /
COc1ccc(NC(=O)C2Cc3ccccc3O/C2=N\O)cc1 (stereo unspecified) | 0% | 6% | 51* | -1% | 1% | 114*
CCn1c(NCc2ccccn2)nc2ccccc21 | 0% | 16% | 21* | 1% | -18% | 21
CCOC(=O)C1=C(CNCc2ccccc2)NC(=O)NC1c1ccc(C)cc1 (stereo unspecified) | / | / | / | 0% | / | /
COc1cccc(C2=NOC(C(=O)N3CCOCC3)C2)c1 (stereo unspecified) | -15% | 12% | 63* | 0% | 5% | 141*
Cc1ccc(C)n1-c1ccc(-c2ccn[nH]2)cc1 | 5% | -1% | 36* | 1% | 0% | 71*
CN(C)c1ncnc2ccc(-c3ccc4c(c3)OCO4)cc12 | / | / | / | / | -1% | /
CC(C)C(=O)Nc1nnc(SCC(=O)Nc2ccc3c(c2)OCO3)s1 | 11% | 1% | 2 | 6% | 4% | -3
COCc1c(C(=O)N2CCc3ccccc32)oc2ccccc12 | -3% | 19% | 14 | 6% | -11% | 70*
COc1cccc(CNC(=O)Nc2ccc3c(c2)N(C)C(=O)c2ccccc2S3)c1 | / | / | / | 4% | / | /
COc1ccc(-c2nc(-c3ccncc3)no2)cc1OC | -5% | -4%[3.69 µM] | 48* | / | 1% | 79*
C[C@H](NC(=O)[C@@H]1CSC2c3ccccc3C(=O)N21)C(=O)NCCc1ccccc1 (stereo partly specified) | 5% | 3% | 43* | 3% | / | 51*
Cc1cc(C)n(-c2ccc(C(=O)NCc3ccc4c(c3)OCO4)cc2)n1 | -4% | 2% | -5 | 6% | -10% | -14
COc1ccc2c(CNCc3ccccc3OC)c(C(=O)O)n(Cc3ccc(F)cc3Cl)c2c1 | / | / | / | 3% | / | /
COc1ccc(C(=O)N[C@H](C(=O)OCC(=O)NC(=O)c2cccn2C)C(C)C)cc1 | -2% | 2% | 15* | 0% | 0% | 15
Cc1ccc(-n2ncc3ccccc3c2=O)cc1Cl | -10% | -17% | 38* | 0% | -3% | 114*
CC(=O)N1CCC2(CCN(Cc3cc(C(F)(F)F)cc(C(F)(F)F)c3)CC2)CC1 | / | / | / | 2% | 0% | /
O=C(CSc1ncccc1-c1nc2ccccc2[nH]1)N1CCN(c2ccccc2F)CC1 | 3% | -6% | 56* | -1% | -23% | 54
Cc1noc(C)c1-c1ccc2ncnc(NCc3cccn3C)c2c1 | / | / | 1 | / | -2% | -6
CC(C)CCNC(=O)CN1C(=O)c2cccnc2Sc2ccccc21 | / | / | / | 0% | / | /
COc1ccc(Cl)cc1NC(=O)CSc1ccc2nnc(CCNS(=O)(=O)c3ccccc3)n2n1 | / | / | / | 5% | / | /
Cc1cccc(OCCCC(=O)NCCc2ccccc2)c1 | -6% | 2% | -2 | -2% | 0% | 24
SMILES | LmPK inhibitor | RE007 growth inh | CHX counter | TbPYK inhibitor | Giardia FBPA inh | Shiga inhibitor
CSc1nsc(SCC(=O)Nc2cccc(C(C)=O)c2)n1 | -4% | 6% | 9 | -8% | 0% | 26
Nc1c(Cl)ncnc1N/N=C/c1ccccn1 | -18% | ? | 25* | -4% | 28% | +
CC(=O)Oc1ccc(N2C(=O)C3C(C2=O)C2(C)C=CC3(C)O2)cc1 (stereo unspecified) | 7% | / | 19 | / | -5% | 26
CCN(CC)c1ccc2c(c1)C(=O)N(C)C2=O | 4% | -8% | 33* | -8% | -2% | 72*
N/C(=N\OC(=O)COc1ccc([N+](=O)[O-])cc1)c1cccnc1 | 4% | -1% | -2 | 1% | 5% | 15
Cn1cc(CCC(=O)N2CCCC(C(=O)c3cccc4ccccc34)C2)cn1 (stereo unspecified) | -5% | 11% | 36* | 0% | 5% | 21
Cc1cc(NC(=O)C2CCN(S(=O)(=O)c3ccc(Br)s3)CC2)ccc1Br | / | / | / | 3% | / | /
Cc1cccc(C)c1NC(=O)CNC(=O)c1ccc2nc[nH]c2c1 | / | 18% | / | -4% | / | /
O=C(CCCc1ccccc1)NCc1cn2ccsc2n1 | 0% | -3% | 17* | -9% | 4% | 15
Cc1ccc(-c2csc3nc(C)n(N)c(=O)c23)o1 | -3% | -11% | 46* | -6% | 4% | 47*
CO[C@H]1C[C@@H]2CC[C@@H](C)[C@@](O)(O2)C(=O)C(=O)N2CCCC[C@@H]2C(=O)O[C@H]([C@H](C)C[C@@H]2CC[C@H](OCCO)[C@H](OC)C2)CC(=O)[C@H](C)C=C(C)[C@@H](O)[C@@H](OC)C(=O)[C@H](C)C[C@H](C)C=CC=CC=C1C | / | / | / | 0% | / | /
CCN(CC)C(=O)c1cn(-c2ccccc2)nc1-c1ccc2c(c1)OCCO2 | 1% | -20% | -6 | -1% | -1% | -1
Cc1[nH]c2ccccc2c1/C=C/C(=O)c1ccccc1 | 4% | -5% | 25* | 2% | 1% | 86*
O=S(=O)(c1ccc2c(c1)OCO2)N1CCN(c2nnnn2-c2ccccc2)CC1 | 1% | 9% | 36* | -5% | 16% | 13
COc1cc(OC)cc(N2C(=O)CC(N3CCC(C(=O)N4CCCCC4)CC3)C2=O)c1 (stereo unspecified) | 1% | 32µM* | 1 | 3% | / | 13
Cc1ccc(NC(=O)CSc2nc3nccnc3c(=O)n2CCc2c[nH]c3ccccc23)cc1C | / | / | / | -6% | / | /
COc1cccc([C@@H]2Oc3ccc(Br)cc3C[C@H]2OC(=O)Nc2ccc(OC(F)F)cc2)c1 | / | / | / | / | 12% | /
COc1ccc(C(=O)NC(=S)N(Cc2ccccc2)Cc2ccccc2)cc1 | 9% | -19% | 32* | -3% | 4% | 144*
COc1ccc(C2C(C#N)=C(N)N3C(=C2C#N)Sc2ccccc23)cc1 (stereo unspecified) | -1% | / | 20* | / | -2% | 43
CCCn1c(C)nc2c(Nc3ccccc3)nc(C)nc21 | / | / | / | / | 2% | /
